DRD3 agonist = qHTS of D3 Dopamine Receptor Agonist: qHTS; D(3) dopamine receptor (Homo sapiens), P35462; D3R DiscoveRx beta-arrestin cells, luminescence, 90 min; max activation, %; hit rate 0.58% among 410,000; in the data active = max activation above about 30%; note: 0% is about no effect
Target sequence (P35462 whole entry, looked up): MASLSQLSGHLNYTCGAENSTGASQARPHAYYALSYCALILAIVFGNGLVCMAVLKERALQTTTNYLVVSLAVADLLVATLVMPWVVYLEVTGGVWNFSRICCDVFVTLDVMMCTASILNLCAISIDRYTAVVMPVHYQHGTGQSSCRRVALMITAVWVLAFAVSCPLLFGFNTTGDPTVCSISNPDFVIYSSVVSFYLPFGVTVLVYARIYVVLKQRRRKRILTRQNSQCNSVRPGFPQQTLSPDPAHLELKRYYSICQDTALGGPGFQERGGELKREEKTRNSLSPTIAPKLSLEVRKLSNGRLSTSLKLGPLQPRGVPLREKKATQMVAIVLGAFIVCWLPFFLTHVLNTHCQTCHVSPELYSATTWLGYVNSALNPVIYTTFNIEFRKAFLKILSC
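Cells at 1500/well, incubated overnight, then treated with pinned compounds (dopamine as control) for 90 min at 37 degrees C. DiscoveRx reagent added for 30 - 60 minutes at room temperature; luminescence read.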
Rango release inh = qHTS Assay for Inhibitors of RanGTP induced Rango (Ran-regulated importin-beta cargo) - Importin beta complex dissociation. Snurportin-1 (Homo sapiens) + GTP-binding nuclear protein Ran (Homo sapiens) + Importin …. Biochemical FRET Rango-importin beta, RanGTP-induced dissociation. Potency, µM (highest dose often 46.1 µM), without a hit: at the highest dose activity change, negative = inhibition. hit rate 0.071% among 340,000. AID 540253, 2011; note: potency is the fitted concentration of half-maximal effect; % of control where 0% means no effect; nearly all actives have a fitted effect of over 45% in size
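Compounds sat 5 min at room temperature with 0.1 uM Rango biosensor plus 0.25 uM importin beta, then FRET pre-read. RanGTP-RCC1 (0.6 uM Ran, 2mM GTP, 0.2 uM RCC1) added for 45 min, and the CFP/YFP post-read measured blocked complex dissociation.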
Rango complex inh = qHTS Assay for Inhibitors of Rango (Ran-regulated importin-beta cargo) - Importin beta complex formation. Importin subunit beta-1 (Homo sapiens), Q14974. Rango CFP/YFP FRET sensor + importin beta, 45 min. Potency, µM (highest dose often 92.2 µM), without a hit: at the top dose inhibition of complex formation. hit rate 0.031% among 340,000. AID 540263, 2011;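 note: potency is the fitted concentration of half-maximal effect; 0% = DMSO wells and 100% = buffer wells lacking importin beta; nearly all actives have a fitted effect of over 15% in size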
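FRET biosensor Rango (snurportin 1 IBB between N-terminal EYFP and C-terminal Cerulean), 50 nM in PBS/1 mM DTT/0.02% Tween-20/0.1% BSA, preincubated 5 min RT with compound; 0.125 microM importin beta added, 45 min RT, CFP/YFP FRET ratio read.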
MmCpn inh = Inhibitors of TCP-1 ring complex (TRiC) of Methanococcus maripaludis (MmCpn): qHTS; purified Mm-Cpn ATPase, ADP Transcreener TR-FRET; Potency, µM (top dose mostly 76.9 µM), inactives show at the top dose activity, negative = inhibition, usual class: inhibitors; hit rate 0.031% among 330,000; AID 504842, 2011; active = well fitted inhibition curve with a large enough effect; inconclusive = small, poorly fitted or top-dose-only effect; note: potency is the fitted concentration of half-maximal effect; % is set by controls: 0 for no effect and ±100 for the full control effect; nearly all actives have a fitted effect of over 80% in size
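Reaction buffer contained 30 mM Tris pH 7.4, 100 mM KCl, 5 mM MgCl2 and 1 mM DTT. Mm-CPN (25 nM final) hydrolysed 10 uM ATP over 30 min at 37°C; ADP was read by HTRF.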
TSG101-PTAP inh = qHTS Assay for Iinhibitors of HIV-1 Budding by Blocking the Interaction of PTAP/TSG101 | Tumor susceptibility gene 101 protein (Homo sapiens), Q99816 | Fluorescence polarization, FITC-PTAP peptide / Tsg101 binding | Potency, µM (titrated, usually from 115 µM), inactives show at the highest dose activity change, negative = inhibition, hits mostly inhibitors | 340,000 tested, under 10 active; active = well fitted inhibition curve with a large enough effect in the main read-out, with a control signal flat, not every such curve was filed as active; inconclusive = small, poorly fitted or top-dose-only effect, or effect the other way, or a change in a side signal; inactive = no such curve, though single readings can be large or run the other way; note: potency is the fitted concentration of half-maximal effect; % of control where 0% means no effect
Target sequence (Q99816 whole entry, looked up): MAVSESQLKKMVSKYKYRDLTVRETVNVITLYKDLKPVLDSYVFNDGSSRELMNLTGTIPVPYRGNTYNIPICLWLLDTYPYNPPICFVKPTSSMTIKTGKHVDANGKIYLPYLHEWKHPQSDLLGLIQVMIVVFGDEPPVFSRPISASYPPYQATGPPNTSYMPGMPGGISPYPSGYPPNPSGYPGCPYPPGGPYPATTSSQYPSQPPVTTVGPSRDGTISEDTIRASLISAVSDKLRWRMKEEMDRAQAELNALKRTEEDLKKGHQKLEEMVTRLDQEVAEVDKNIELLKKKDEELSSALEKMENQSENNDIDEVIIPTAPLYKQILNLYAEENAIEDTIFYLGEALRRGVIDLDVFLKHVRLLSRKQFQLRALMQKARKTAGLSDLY
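Compounds were pin-transferred onto Tsg101 binding domain (10 uM final) in HEPES pH 7.5 buffer, then FITC-PTAP peptide was added at 50 nM final. After 20 min at RT, polarization reported peptide displacement across a qHTS concentration series.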
D3 antag = qHTS of D3 Dopamine Receptor Antagonist: qHTS | D(3) dopamine receptor (Homo sapiens), P35462 | max response, negative = inhibition, % | D3R cells, DiscoveRx beta-arrestin luminescence, antagonist mode; active compounds read low | hit rate 2.5% among 360,000; in the data active = max response below about -50%; inconclusive = no clear call, values can overlap the other calls; note: % is set by controls: 0 for no effect and ±100 for the full control effect
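Cells expressing the human receptor were seeded at 1500 cells/well, incubated overnight at 37 degrees C in 5% CO2, then exposed to library compounds with dopamine controls for 90 minutes at 37 degrees C before luminescent detection.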
* = called active by the depositor; ? = inconclusive; . = no result given; ! = repeats disagree; [ ] = dose if it differs, or a comment. Compounds with a hit are over-represented: about 2.9% of the library has one in this group of screens. Unless noted, calls come from the whole dose curve.

SMILES	DRD3 agonist	Rango release inh	Rango complex inh	MmCpn inh	TSG101-PTAP inh	D3 antag
Cc1ccc(N2CCN(C(=O)c3c4c(nc5ccccc35)C(=O)N(C3CCCCC3)C4)CC2)c(C)c1	3.1	.	.	.	.	.
CCOc1ccccc1CNC(=O)c1cn(-c2ccc(OC)cc2)c(=O)c2ccccc12	-14.0	.	.	.	.	.
Cc1ccc(OCCSc2nc3ccccc3n2CCC(=O)O)c(C(C)C)c1	-3.7	.	.	.	.	-52.4*
COc1c(C)cc(C(=O)C2CCCN(Cc3cnc(N4CCOCC4)s3)C2)cc1C (stereo unspecified)	-7.3	-9.1%	-0.1%	1.7%	-2.0%	-13.3
Cc1cc(C)cc(C(=O)NC(=S)Nc2ccc(Cc3ccncc3)cc2)c1	-7.1	-13.0%	1.5%	-0.5%	-4.1%	?
Cc1ccc(N(CC(=O)NC(C)(C)C)C(=O)CS(=O)CC(=O)Nc2ccc(F)cc2)cc1 (stereo unspecified)	-10.5	7.3%	-4.2%	3.6%	-1.2%	-9.9
Cc1cccnc1C(NC(=O)C1CCN(Cc2ccc(Oc3ccccc3)cc2)CC1)c1ccc(F)cc1 (stereo unspecified)	-14.1	.	.	.	.	-67.2*
O=c1/c(=C\c2ccc(O)cc2)sc2n1C(c1ccccc1)C(c1ccccc1)=NN=2 (stereo unspecified)	-27.5	?	?	-0.6%	9.2%	-59.3*
Cc1cccc(CS(=O)(=O)c2ncc(Cl)c(C(=O)NCc3ccc4c(c3)OCO4)n2)c1	-0.6	5.1%	1.5%	-0.6%	-0.7%	-97.4*
CC(=O)Nc1ccc(/C=N/NC(=O)CCN2CCN(c3ccccc3)CC2)cc1	-4.0	0.1%	-0.9%	0.1%	-5.4%	-83.9*
COc1ccc(-c2csc(NC(=O)C3CCN(c4ncnc5sc(C)c(C)c45)CC3)n2)cc1OC	46.5*	-17.2%	0.0%	-7.7%	-4.1%	55.9
COc1ccc2[nH]c3c(c2c1)CCN1C(=O)C(CC(=O)NCc2ccco2)C[C@H](C(=O)N2CCOCC2)[C@@]31C (stereo partly specified)	5.3	8.2%	3.5%	-1.3%	-5.3%	3.9
COc1ccc(C(C)NC(=O)C2CCN(CCCc3ccccc3)CC2)cc1OC (stereo unspecified)	-3.3	.	.	.	.	-19.3
CCN(CC)c1ccc(NC2=C(Cl)C(=O)c3ccccc3C2=O)cc1	-27.6	-13.5%	0.6%	-2.5%	-2.4%	-82.2*
Cc1cccc(N(CC(=O)Nc2ccc(CC#N)cc2)S(C)(=O)=O)c1	-3.4	9.2%	4.0%	3.8%	0.7%	4.7
C=CCc1cc(Cl)ccc1OCCNCCCOC	-25.5	-11.7%	-0.2%	-3.1%	1.8%	-59.1*
COc1ccc(C(CNC(=O)c2ccc(S(=O)(=O)N(C)C)cc2)N2CCCC2)cc1 (stereo unspecified)	-12.4	-11.1%	-1.0%	0.0%	-1.8%	-7.7
Cc1nc2c(C#N)cnn2c2c1CCN2CC1CCCO1 (stereo unspecified)	43.1*	-15.8%	3.4%	0.4%	-7.2%	1.1
COc1cc(OC)cc(-c2c(-c3cccs3)c3cc(-c4ccc(C(N)=O)cc4)ccc3n2C)c1	38.9*	27.0%	-3.4%	7.0%	-0.9%	71.2
CS(=O)(=O)N(CC(=O)N1CCN(Cc2ccccc2)CC1)c1ccccc1Br	-19.9	?	-2.5%	2.6%	-5.4%	-57.7*
CCCCc1nn2c(=O)cc(COC(=O)c3cccc(OC)c3)nc2s1	-8.7	.	.	.	.	.
CCOc1ccc(Br)cc1S(=O)(=O)Nc1ccc(C(=O)Nc2ccccc2OC)cc1	-21.8	-9.9%	0.4%	-12.2%	1.1%	-50.9*
COc1ccc(NC(=O)c2cc([N+](=O)[O-])ccc2NC(=O)CNCc2ccccn2)c(OC)c1	10.8	7.9%	-1.8%	0.9%	-2.9%	-13.1
COc1ccccc1NS(=O)(=O)c1cc([N+](=O)[O-])ccc1N/N=C/c1c(C)[nH]c2ccccc12	-33.1	0.1%	6.3%	-0.7%	9.0%	-52.2*
COc1ccc(NC(=O)c2nc(C)n(-c3ccc([N+](=O)[O-])cc3)n2)cc1	1.2	-5.9%	1.5%	-6.2%	-1.1%	10.5
SMILES	DRD3 agonist	Rango release inh	Rango complex inh	MmCpn inh	TSG101-PTAP inh	D3 antag
COCCN(C(=O)CCl)C(C(=O)NC1CCCCC1)c1ccccc1C (stereo unspecified)	-12.6	1.2%	8.1%	-5.1%	-3.1%	?
Cc1nn(-c2ccc(F)cc2)c2nc(N)c(C#N)c(-c3ccc(O)c(O)c3)c12	-1.7	-4.2%	-9.1%	-1.5%	0.6%	3.5
CN1CCC(N(Cc2cccs2)c2ccccc2)CC1	-17.6	.	.	.	.	.
CN(c1ccccc1)S(=O)(=O)c1ccc(NC(=O)c2nc(S(C)(=O)=O)ncc2Cl)cc1	-22.4	0.8%	?	-13.4%	-11.6%	-107.6*
Cc1cc(C)c(C(=O)CN2C(=O)NC3(CCCCC3)C2=O)cc1C	35.4*	-0.7%	-3.8%	-4.8%	-2.6%	-5.0
COC(=O)c1c(-c2cccs2)csc1NC(=O)c1cc(OC)c(OC)c(OC)c1	35.7*	.	.	.	.	.
COc1cc(NC(=O)c2sc3nc(C)nc(N4CCOCC4)c3c2C)cc(OC)c1OC	34.3*	0.2%	3.5%	-8.5%	1.1%	42.7
COc1cccc(C(=O)OCCN2CCCCC2)c1	-28.5	-6.9%	4.2%	0.3%	-3.6%	?
CCN1CCN(C(=O)NC2CCCCC2)CC1	-5.9	-6.4%	3.4%	0.8%	-0.8%	8.8
Cc1ccc(CCNC(=O)c2cc3sccc3n2Cc2ccc(Cl)cc2)cc1	-25.6	.	.	.	.	.
Cc1oc(-c2ccc(Cl)cc2)nc1CSCC(=O)NC1CCN(Cc2ccccc2)CC1	-30.4	2.0%	-1.4%	-3.6%	-5.6%	-76.1*
O=C(Cn1c(=O)nc(-c2ccccc2)c2cc(Cl)ccc21)NCCc1ccc(Cl)cc1	8.4	.	.	.	.	.
CN(C(=O)COc1ccc(C(C)(C)C)cc1)C1CCS(=O)(=O)C1 (stereo unspecified)	-5.9	1.7%	-0.8%	1.4%	-7.6%	-64.0*
CO/N=C(\C(=O)N[C@@H]1C(=O)N2C(C(=O)O)=C(CSc3nc(=O)c(O)nn3C)CS[C@H]12)c1csc(N)n1	-11.2	.	.	.	.	.
